Rab9 prom act – qHTS Assay for Rab9 Promoter Activators; Huh7 Rab9 promoter-luciferase reporter, luminescence, 24 h; AID 485297, 2010; Potency, µM (titrated, usually from 9.22 µM), for inactives: at the top dose activation, negative = inhibition, hits mostly activators; 2.8% of 320,000 active; further: % of control where 0% means no effect; nearly all actives have a fitted effect of over 60% in size
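Quantitative HTS format; Huh7 Rab9-luciferase reporter cells (1500/well) receive compound 2 h post-plating, incubate 24 h at 37 °C, then get luciferase reagent for 10 min before luminescence reading.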
ELG1 genotox – qHTS screen for small molecules that induce genotoxicity in human embryonic kidney (HEK293T) cells expressing luciferase-tagged ELG1 | HEK293T ELG1-luciferase reporter, luminescence, 16 h | Potency, µM (series often up to 46 µM), for inactives: at the highest dose activity change, positive = activation, most hits filed as activators | 1.3% of 330,000 active; further: % of control where 0% means no effect; nearly all actives have a fitted effect of over 60% in size
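Genotoxicity was scored as increased ELG1-luciferase reporter signal, measured by ONE-Glo luminescence (30 min, room temperature). Compound or vehicle exposure of the HEK293T reporter cells lasted 16 hr at 37°C.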
ELG1 repair inh – qHTS screen for small molecules that inhibit ELG1-dependent DNA repair in human embryonic kidney (HEK293T) cells expressing luciferase-tagged ELG1 | Potency, µM (top dose mostly 46.1 µM), for inactives: at the top dose activity change, negative = inhibition, actives largely listed as inhibitors | 2.3% of 330,000 active | HEK293T ELG1-luciferase reporter, luminescence, 16 h; DNA damage induced by 5-fluorouridine | AID 504467, 2011; further: on the % scale 0 is the no-effect control and ±100 the full control effect; nearly all actives have a fitted effect of over 55% in size
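Reporter activity after DNA damage by 5-fluorouridine is monitored. Compound-treated cells incubate 16 hr at 37 °C, then ONE-Glo is added for 30 min before luminescence reading.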
NPC1 promoter act – qHTS Assay for NPC1 Promoter Activators | Huh7 NPC1 promoter luciferase reporter, 24 h | Potency, µM (titrated, usually from 9.22 µM), for the others: top-dose activation, actives largely listed as activators | 2.4% of 320,000 active | AID 485313, 2010; further: % of control where 0% means no effect; nearly all actives have a fitted effect of over 60% in size
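Huh7 cells stably carrying NPC1 promoter–luciferase, plated in Opti-MEM with 10% FBS for 2 h, were exposed to compound in DMSO for 24 h at 37 °C; luciferase reagent was added for 10 min and luminescence read.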
FLuc modulator – qHTS profiling assay for firefly luciferase inhibitor/activator using purifed enzyme and Km concentrations of substrates (counterscreen for miR-21 project); AID 588342, 2011; Potency, µM (highest dose often 57.5 µM), for the others: top-dose activity change, negative = inhibition, usual class: inhibitors; purified FLuc, Km substrates, luminescence inhibition; Luciferin 4-monooxygenase (Photinus pyralis), P08659; 6.9% of 360,000 active;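 further: plate controls were vehicle for no effect and reference inhibitor for full effect; nearly all actives have a fitted effect of over 55% in size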
Target sequence (P08659 whole entry, looked up): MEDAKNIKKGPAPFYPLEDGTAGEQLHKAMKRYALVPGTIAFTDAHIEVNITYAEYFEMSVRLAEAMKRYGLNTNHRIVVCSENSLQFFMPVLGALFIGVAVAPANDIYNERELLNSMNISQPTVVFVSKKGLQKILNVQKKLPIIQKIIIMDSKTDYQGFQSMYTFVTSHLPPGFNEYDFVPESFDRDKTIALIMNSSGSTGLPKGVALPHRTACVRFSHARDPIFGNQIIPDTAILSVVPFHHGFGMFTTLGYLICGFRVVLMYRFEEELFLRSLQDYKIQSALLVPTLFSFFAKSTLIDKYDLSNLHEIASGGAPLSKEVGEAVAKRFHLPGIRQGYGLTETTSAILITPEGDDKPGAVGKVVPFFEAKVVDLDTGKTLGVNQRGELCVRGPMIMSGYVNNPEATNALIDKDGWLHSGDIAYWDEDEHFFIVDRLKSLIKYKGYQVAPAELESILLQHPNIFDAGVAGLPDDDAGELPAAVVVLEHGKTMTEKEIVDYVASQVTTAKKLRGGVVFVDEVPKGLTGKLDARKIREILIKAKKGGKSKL
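Biochemical qHTS of compounds, final roughly 60 µM downward over six points, against 10 nM purified firefly luciferase using Km concentrations of substrates (10 uM D-luciferin, 10 uM ATP) in Tris acetate pH 7.5 buffer; luminescence output.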
SMN2 splice up – qHTS Assay for Enhancers of SMN2 Splice Variant Expression; HEK293 SMN2-luciferase splicing reporter, luminescence, 30-36 h; Potency, µM (doses to about 46.1 µM), without a hit: at the highest dose activity change, positive = activation, most hits filed as activators; 2.8% of 210,000 active; further: % of control where 0% means no effect; nearly all actives have a fitted effect of over 55% in size
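qHTS luciferase splicing reporter: luminescence rises when SMN2 exon 7 is included in transfected HEK293 cells. Compound exposure lasted 30-36 h at 37C, with 4.5 mM final sodium butyrate as control, followed by a ONE-Glo read.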
The depositor's hits bear a star; ! = not active in a repeat; [ ] = another dose, or the depositor's remark. Rows were chosen to be rich in hits. Some 9.4% of all compounds tested hit in one or more screens of this group. The call rests on the fitted dose curve; in most records, active means well fitted curve in the direction sought with a large enough effect; inconclusive means small, poorly fitted or top-dose-only effect, or another doubt; inactive means no such curve, though single readings can be large; an effect the other way counts as inactive or inconclusive. Potency means the concentration at half of the fitted maximal effect.

How did Cc1ccc(OCC(=O)Nc2nnc(S(=O)(=O)N3CCCCCC3)s2)cc1 do in these assays?
Rab9 prom act: -8%; ELG1 genotox: -3%; ELG1 repair inh: -4%; NPC1 promoter act: -1%; FLuc modulator: 9.5µM*!

Results for CC(C)c1ccc(NC(=O)C2CCN(S(=O)(=O)c3cccc4nonc34)CC2)cc1 ?
FLuc modulator: 2%; SMN2 splice up: 0%

Results for COc1ccccc1NC(=O)c1cnc(SCC(=O)N2CCOCC2)n(C)c1=O ?
FLuc modulator: 7.6µM*

Results for COc1ccc(CN2CC(=O)N(c3ccc(C)c(C)c3)C2=S)cc1OC ?
Rab9 prom act: 0%; ELG1 genotox: 8%; ELG1 repair inh: 16µM*; NPC1 promoter act: -3%; FLuc modulator: -1%; SMN2 splice up: -15%

What do the screens show for `CN(C)S(=O)(=O)c1cccc(NC(=O)COc2ccc(C(=O)c3ccccc3)cc2)c1`?
Rab9 prom act: -7%; ELG1 genotox: -12%; ELG1 repair inh: 13µM*; NPC1 promoter act: -8%; FLuc modulator: inconclusive

What do the screens show for `NC(=O)c1ccc(C[C@H](C(=O)O)N2C(=O)c3ccc(C(=O)O)cc3C2=O)cc1`?
Rab9 prom act: 2%; NPC1 promoter act: -5%; FLuc modulator: 8%

Results for CCN(Cc1ccccc1)Cc1c(O)ccc2oc(C)c(C(=O)Nc3ccccc3C)c12 ?
FLuc modulator: -7%; SMN2 splice up: -10%

How did CCn1c(O)c(C=Nc2ccccc2)sc1=S do in these assays?
Rab9 prom act: 2.8µM*; ELG1 genotox: inconclusive; ELG1 repair inh: inconclusive; NPC1 promoter act: inconclusive; FLuc modulator: 9.5µM*

How did COCCOC(=O)c1[nH]c2c(c1C)C(=O)CC(c1cc(OC)ccc1OC)C2 (configuration not stated) do in these assays?
Rab9 prom act: -5%; ELG1 genotox: 9%; ELG1 repair inh: -11%; NPC1 promoter act: -9%; FLuc modulator: -2%; SMN2 splice up: -11%

Results for COc1ccc(CCNC(=O)COc2ccc(N(C)S(=O)(=O)c3ccc(C)cc3)cc2)cc1OC ?
Rab9 prom act: 3%; ELG1 genotox: -15%; ELG1 repair inh: 21µM*; NPC1 promoter act: -4%; FLuc modulator: -2%

How did COC(=O)c1ccc(OCC2c3cc(OC)c(OC)cc3CCN2C(=O)Cc2ccc(OC)cc2)cc1 (configuration not stated) do in these assays?
FLuc modulator: 2%

How did CCN(CC)c1ncnc2c1[nH]c1ccccc12 do in these assays?
Rab9 prom act: -11%; ELG1 genotox: -7%; ELG1 repair inh: inconclusive; NPC1 promoter act: 0%; FLuc modulator: -19%; SMN2 splice up: -67%

What do the screens show for `CCN(Cc1ccccc1)C(=O)CN1C(=O)COc2ccc(S(=O)(=O)N3CCOCC3)cc21`?
FLuc modulator: -2%

Results for CCc1cccc(NC(=O)Nc2csc3c2CCCC3)c1 ?
FLuc modulator: inconclusive; SMN2 splice up: 16%

Results for O=C(/C=C/c1ccc2c(c1)OCO2)c1ccc(F)cc1 ?
Rab9 prom act: 4%; ELG1 genotox: 9%; ELG1 repair inh: inconclusive; NPC1 promoter act: 1%; FLuc modulator: 4.3µM*; SMN2 splice up: 2%

What do the screens show for `Cc1cc(-c2csc(NC(=O)c3cc4ccccc4o3)n2)c(C)n1C`?
Rab9 prom act: 23%; ELG1 genotox: 6%; ELG1 repair inh: inconclusive; NPC1 promoter act: 13%; FLuc modulator: 9.5µM*; SMN2 splice up: 2%

Results for COc1ccc(OC)c(NC(=O)c2c(N3CCCC3=O)c3cc(OC)ccc3n2C)c1 ?
FLuc modulator: -10%

How did O=C(Nc1ccc(Cl)cc1)NC1CCCCC1 do in these assays?
Rab9 prom act: 2.5µM*; ELG1 genotox: 20%; ELG1 repair inh: inconclusive; NPC1 promoter act: 1.1µM*; FLuc modulator: inconclusive; SMN2 splice up: 11µM*

How did CCc1ccc(NC(=O)CC2C(=O)N(c3cccc(OC)c3)C(=O)N2Cc2ccc(F)cc2)cc1 (configuration not stated) do in these assays?
FLuc modulator: -2%

How did CCN(c1ncnc2c1c(-c1ccccc1)cn2-c1ccccc1)C1CCCCC1 do in these assays?
FLuc modulator: -1%

What do the screens show for `COc1ccc(OC)c(NC(=O)Nc2cccc(OCc3cc(=O)n4cc(C)ccc4n3)c2)c1`?
FLuc modulator: 1.2µM*

What do the screens show for `C=CCSc1nnc(-c2cccnc2)o1`?
Rab9 prom act: 2%; ELG1 genotox: inconclusive; ELG1 repair inh: inconclusive; NPC1 promoter act: -2%; FLuc modulator: -3%; SMN2 splice up: inconclusive

What do the screens show for `CCOCCCNC(=S)N(Cc1ccco1)Cc1cc2cc3c(cc2[nH]c1=O)OCCO3`?
Rab9 prom act: -16%; ELG1 genotox: -4%; ELG1 repair inh: inconclusive; NPC1 promoter act: 0%; FLuc modulator: -8%

What do the screens show for `Cc1ccc(O)c(NC(=O)c2ccc3c(c2)C(=O)N(CC(C)C)C3=O)c1`?
Rab9 prom act: inconclusive; ELG1 genotox: inconclusive; ELG1 repair inh: inconclusive; NPC1 promoter act: 2.8µM*; FLuc modulator: 2.4µM*

How did COc1ccc(-c2noc(N3CCC(C(=O)Nc4ccc(OC)cc4OC)CC3)n2)cc1 do in these assays?
Rab9 prom act: 4%; ELG1 genotox: -1%; ELG1 repair inh: 13µM*; NPC1 promoter act: 1%; FLuc modulator: inconclusive

What do the screens show for `Cc1cc(CN(C)C(=O)c2cc(COc3ccc(F)cc3Cl)on2)n[nH]1`?
Rab9 prom act: inconclusive; ELG1 genotox: inconclusive; ELG1 repair inh: inconclusive; NPC1 promoter act: 24%; FLuc modulator: 17µM*

Results for COC(=O)c1ccc(COc2ccccc2/C=C(\C#N)C(=O)Nc2c(C)cccc2C)cc1 ?
Rab9 prom act: -11%; ELG1 genotox: 11%; ELG1 repair inh: 26µM*; NPC1 promoter act: -13%; FLuc modulator: -1%; SMN2 splice up: 7%

Results for O=C(CCS(=O)(=O)c1ccc(Br)cc1)N1CCCCCC1 ?
Rab9 prom act: 2%; ELG1 genotox: 1%[9.26 µM]; ELG1 repair inh: inconclusive; NPC1 promoter act: -6%; FLuc modulator: 0%
